aSyn 5UTR act – Activators via SNCA 5'UTR binding, MLPCN | 300,000 compounds, 7.1% hits | alpha-synuclein 5'UTR reporter, activators screen | activity score, % (tested at 7.5 µM), hits read low; in the data active means activity score below about -60%
Hits are given with their value; i = inactive. A selection follows.

SMILES | aSyn 5UTR act
CCOc1ccc(NC(=O)c2cc3ccccc3cc2O)cc1 | -201
CCOC(=O)/C(=N/Nc1ccc(C)cc1)S(=O)(=O)c1ccc(Cl)cc1 | -142
Cc1cc(C)n(CC(O)COc2ccc3ccccc3c2)n1 (stereo unspecified) | -113.9
O=c1c(Cl)c(N/N=C/c2ccc(Cl)cc2)cnn1-c1ccccc1 | -85
O=[N+]([O-])c1ccc(Cc2nnc(-c3ccc(F)cc3)o2)cc1 | -86
CC1CCN(C(=O)c2ccc3ccccc3c2)CC1 | -152
CC1(C)CC(=O)C2=C(C1)c1c(ccc3ccccc13)NC2c1ccco1 (stereo unspecified) | -193
Clc1ccccc1/C=C/c1nc(-c2cccnc2)no1 | -194.6
CCOc1ccccc1NC(=O)Cn1nnc(C(=O)NCc2ccco2)c1N | i
COc1ccc(S(=O)(=O)/N=C2\C=C(Nc3ccc(O)cc3)C(=O)c3ccccc32)cc1 | i
O=C(/C=C/c1ccco1)Nc1ccc2nc3n(c(=O)c2c1)CCCC3 | -176
Oc1ccccc1OCc1nc2ccccc2s1 | -113.4
Cc1ccc(NC(=O)Nc2cc(C)on2)cc1 | -143
CCCCCc1nc2c(=O)[nH]c3ccccc3c2o1 | -78
O=C(NN=C1C2CC3CC1CC(Cl)(C3)C2)c1ccccn1 | -137
CCN1CCCC(OC(=O)c2cc(-c3ccc(C)cc3)nc3ccccc23)C1 (stereo unspecified) | -94
CCc1ccc(C(=O)COC(=O)c2cccs2)cc1 | -139.0
Cc1ccccc1-c1nc(-c2ccc(NC(=O)c3ccc4c(c3)OCO4)cc2)no1 | -70.8
S=C1SCN(Cc2cccnc2)CN1Cc1cccnc1 | -86
O=C(Nc1ccc(O)c(-c2nc3ccccc3s2)c1)C1=COCCO1 | -78
O=C(CC(Nc1ccccc1)C(=O)O)c1ccccc1 (stereo unspecified) | -124
CN(C)c1nc2ccc(OCCN3CCCCC3)cc2s1 | -71
Cc1cc(C(=O)Nc2cccc(C(=O)O)c2)oc1C | i
CCN(CC)c1ccc(Nc2cc3n(c(=O)n2)CCc2cc(OC)c(OC)cc2-3)cc1 | i
Cc1ccccc1NC(=O)C(=O)Nc1ccccc1C | -143
SMILES | aSyn 5UTR act
COc1ccc(/C(N)=N/OC(=O)c2cccc([N+](=O)[O-])c2)cc1OC | -96
CNC[C@H](Cc1ccccc1)NC[C@@H](Cc1cccc2ccccc12)NCCc1ccc(C)cc1 | i
Cc1ccc(Nc2nc(N)nc(CSc3nccn3C)n2)c(C)c1 | -101.2
CCOC(=O)c1c(C)[nH]c(C(=O)N/N=C\c2ccccc2Cl)c1C | -63.7
CC(C)(C)c1ccc(C(=O)Nc2ccc(Cl)cc2)cc1 | -109.9
Cc1ccc(C)c(OCc2cc(C(=O)N3CC[C@H](O)C3)no2)c1 | -127
Cc1onc(-c2c(Cl)cccc2Cl)c1C(=O)N/N=C(\N)COc1ccc(Cl)cc1 | i
CCc1ccc(-c2ccc(SCc3ccccn3)nn2)cc1 | -143.0
O=C(CSc1ccc2ccccc2n1)c1ccccc1 | -125.5
CCOC(=O)Cn1cncc1-c1ccc([N+](=O)[O-])cc1 | -119
C=CCc1cc(/C=C2/NC(=S)NC2=O)cc(OC)c1O | i
Cc1ccc(-c2nnc(/C=C/c3ccccc3)o2)cc1 | -136
CC(=O)c1ccc(NC(=O)C(C)OC(=O)c2ccc3c(c2)nc(C)n3-c2ccccc2)cc1 (stereo unspecified) | -91
Cc1ccc(C)c(-c2nc3cc(N)ccc3o2)c1 | i
O=C1C(=O)N(c2cccc(Cl)c2)C(c2ccccc2[N+](=O)[O-])/C1=C(\O)c1ccccc1 (stereo unspecified) | -88
C/C(=N\NC(=O)c1ccccc1F)c1cccc(NC(=O)c2ccccc2)c1 | -94.0
N#C/C(C(=O)Oc1ccccc1)=C1\C=CC=CN1 | -80
Cc1ccc(NC(=O)c2cc(C)on2)cc1 | -96.2
CCOC(=O)c1cccc(NC(=O)c2ccc3c(c2)OCO3)c1 | -126
CCCCn1c(-c2ccccc2)cnc1SCC(=O)NCCc1ccc(OC)c(OC)c1 | -135.8
Cc1nn(-c2ccccc2)c2sc(C(=O)N3CCOCC3)cc12 | -87
Cc1ccccc1-c1nnc(-c2ccc(Cl)cc2)o1 | -234
Cc1ccccc1S(=O)(=O)Oc1ccc2ccc(O)cc2c1 | -131.1
NC(=O)C1CC(=O)N(c2ccc(OCc3ccc([N+](=O)[O-])cc3)cc2)C1 (stereo unspecified) | -128.4
O=C(N/N=C\c1c(O)ccc2ccccc12)c1ccc(Cn2cccn2)o1 | i
SMILES | aSyn 5UTR act
CC(=O)Nc1ccc(SCc2ncc(-c3ccccc3)o2)cc1 | -130
COc1ccc(N=c2sc3ccccc3n2C)cc1 | -172
Cc1ccsc1C(=O)OCC(=O)N1CCc2ccccc2C1 | -126.2
COc1cccc(-c2nc3ccc(C(=O)N4CCCC(O)C4)cc3o2)c1 (stereo unspecified) | -91
Cc1cc(NC(=O)/C=C/c2ccccc2Cl)no1 | -249
Oc1ccc(-c2nnc(-c3ccccc3)c(-c3ccccc3)n2)cc1 | -201
COc1ccc(NC(=O)c2cc3ccccc3oc2=O)c(OC)c1 | -113
Cc1noc(C)c1COc1cccc(C(=O)OCC(=O)N2CC(=O)Nc3ccccc32)c1 | i
Cc1ccc(C)c(NC(=O)c2cc(-c3ccccc3O)n[nH]2)c1 | -198
Cn1c(NCc2ccccc2O)nc2ccccc21 | -272
COc1ccc(Nc2nc(N)nc(CSC(=S)N3CCOCC3)n2)cc1 | -87
CCOC(=O)c1ccc(NC(=O)CC2SCCNC2=O)cc1 (stereo unspecified) | -81.4
O=C(Nc1ccc(F)c(Cl)c1)c1ccc2c(c1)OCO2 | -210.9
Cc1cc(C(=O)N/N=C\c2cc(C(C)(C)C)ccc2O)n[nH]1 | i
C/C(=N\OC(=O)Nc1ccccc1)c1ccc(C)cc1 | -113
Cc1cccc(NC(=O)Nc2cc(C)on2)c1 | -73
CC(=O)c1ccc(Nc2ncnc3c2oc2ccccc23)cc1 | -90.1
O=C(N/N=C/c1ccccc1O)C1CC(=O)N(c2ccc(Cl)cc2)C1 (stereo unspecified) | i
COc1ccc(/C=C2/SC(=S)N(CCC(=O)O)C2=O)cc1 | i
Cc1cc(C(=O)Nc2ccccn2)no1 | -104.2
Fc1ccc(OCc2cc(-c3ccccc3)no2)cc1 | -149
O=S(=O)(c1ccc(Cl)cc1)N1CCN(Cc2ccc(O)c3ncccc23)CC1 | i
CCn1nccc1C(=O)Nc1ccc(C)c(C)c1 | -178
CC(=O)c1ccc(NC(=O)Cc2ccsc2)cc1 | -79
N#C/C(=C\c1ccccc1)c1ccccn1 | -100.4
SMILES | aSyn 5UTR act
CC(=O)c1ccccc1NC(=O)c1ccc2c(c1)NC(=O)C(C)S2 (stereo unspecified) | -135.0
S=C(NCC1CCCO1)Nc1ccc(Cl)c(Cl)c1 (stereo unspecified) | -85.7
Cc1cc(Cl)ccc1OCC(=O)N1C(C)CCCC1C (stereo unspecified) | -62.3
CN(/N=C/c1ccc2c(c1)OCO2)c1ccccc1 | -169
COc1cc([C@@H]2c3cc4c(cc3[C@@H](NC3CCN(Cc5ccccc5)CC3)[C@H]3COC(=O)[C@H]23)OCO4)cc(OC)c1O | i
CCCc1sc(N/N=C/c2ccccn2)nc1-c1ccc(Br)cc1 | i
CC(=O)Nc1cccc(/C(C)=N/NC(=O)c2ccc3c(c2)OCO3)c1 | -77.7
Cc1cccc(NC(=S)NNC(=O)c2csc3c2CCC(C)C3)c1 (stereo unspecified) | -77
C/C(=N\NC(=O)c1ccccc1)c1ccc2c(c1)OCO2 | -117.6
O=C(Nc1ccccc1)Nc1ccc2ccccc2c1 | -141
O=C(/C=C/c1ccccc1)c1ccc2c3c(cccc13)CC2 | -87
COc1ccc(/C=N/Nc2nc3ccccc3[nH]2)c(OC)c1OC | -108.5
CCOC(=O)C1(Cc2ccccc2)CCCN(C(=O)c2cnn(CC)c2)C1 (stereo unspecified) | -78
COc1ccc(N2C(=S)NC3N2C(=S)NC3(C)c2ccccc2)cc1 (stereo unspecified) | -93
COc1cc(CNc2ccc(NC(C)=O)cc2)ccc1OCc1ccccc1C | -122
O=C(NC(=S)Nc1cccc(O)c1)c1ccco1 | -131
CCCCOc1ccc(N(CC(=O)NCc2ccccc2)C(=O)c2csnn2)cc1 | -69.3
COCCn1c(C)cc(C(=O)CN2C(=O)NC3(CCCCCCC3)C2=O)c1C | -99
COC(=O)c1ccc(NC(=O)Nc2ccccc2C)cc1 | -107
Cc1cccc(NC(=S)N2N=CCC2c2ccccc2)c1 (stereo unspecified) | -125.2
Fc1ccc2nc3[nH]c4ccccc4c3nc2c1 | -160.7
C/C(=N\NC(=O)c1cccc(Cl)c1)C1C(=O)c2ccccc2C1=O | -120

Screens from PubChem.
